Measured values reported in the supplement of paper PMC3334620.
Over roughly 33,000 sequences, “E-score (-0.5 to 0.5)” has its median near -0.056; the highest 2% begin near 0.38. The full list was thinned out, with the highest values kept by preference.

target: Stb4 (UniProt P50104); experiment: PBM E-score (8-mer binding enrichment) (E-score (-0.5 to 0.5)); higher = stronger / more preferred TF binding; conditions: protein concentration: 200 nM; construct: GST-DNA-binding domain
Outline: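 E-scores (a modified Wilcoxon-Mann-Whitney statistic) were assigned by the Universal PBM Analysis Suite to every ungapped eight-base word pooled with its reverse complement. The input came from universal all-10-mer Agilent arrays made double-stranded by primer extension and probed with GST-tagged yeast transcription factors at about 100-200 nM. Fluorescent anti-GST detected bound protein, and masliner normalised the scans.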

Sequence of UniProt P50104 (P50104 whole entry, the tested form may be a part): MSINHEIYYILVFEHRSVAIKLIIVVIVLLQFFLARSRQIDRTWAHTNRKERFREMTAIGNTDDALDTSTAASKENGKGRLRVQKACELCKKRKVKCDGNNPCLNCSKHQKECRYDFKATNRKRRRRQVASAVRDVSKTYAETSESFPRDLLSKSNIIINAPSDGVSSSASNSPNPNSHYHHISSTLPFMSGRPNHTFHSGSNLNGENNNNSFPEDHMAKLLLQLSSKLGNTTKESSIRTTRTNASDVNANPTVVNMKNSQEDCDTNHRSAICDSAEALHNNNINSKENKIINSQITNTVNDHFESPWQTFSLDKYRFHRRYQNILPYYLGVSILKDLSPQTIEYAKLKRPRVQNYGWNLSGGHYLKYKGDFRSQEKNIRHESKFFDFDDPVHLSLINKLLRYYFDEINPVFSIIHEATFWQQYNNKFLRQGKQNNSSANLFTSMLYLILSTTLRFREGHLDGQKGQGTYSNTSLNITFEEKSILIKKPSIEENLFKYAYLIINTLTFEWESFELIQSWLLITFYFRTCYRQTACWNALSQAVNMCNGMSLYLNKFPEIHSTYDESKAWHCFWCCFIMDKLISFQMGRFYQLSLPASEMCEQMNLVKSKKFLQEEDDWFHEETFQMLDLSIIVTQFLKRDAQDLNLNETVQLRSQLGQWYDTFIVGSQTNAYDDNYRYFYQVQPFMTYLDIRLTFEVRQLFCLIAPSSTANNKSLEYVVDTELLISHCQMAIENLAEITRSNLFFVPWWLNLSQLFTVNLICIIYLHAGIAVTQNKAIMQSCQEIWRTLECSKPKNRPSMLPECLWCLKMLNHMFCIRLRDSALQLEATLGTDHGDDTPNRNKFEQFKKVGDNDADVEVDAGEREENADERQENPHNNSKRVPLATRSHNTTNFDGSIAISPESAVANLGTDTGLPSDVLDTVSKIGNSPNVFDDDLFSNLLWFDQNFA

Sequence	PBM E-score
TCAGCCGA	0.385
GTTCCTTA	0.0117
CAGGATAC	-0.198
CCTCGAAC	-0.249
GAATCGGA	0.38
GGTTCCAA	0.196
GAACGCGA	-0.0119
ATACGGAA	0.36
ACTCGAGG	-0.152
CGTGGGGC	-0.121
ATTAACCG	0.413
GCACCCCA	-0.0865
CGGGAACA	0.374
CTATCCAC	-0.0315
CCGATATC	0.297
AATTCCGA	0.46
TCCAGTAA	-0.176
CTGAAACA	0.0153
GCTCCCCA	-0.311
CCGAATAC	0.425
AAGTCGGA	0.372
CTGCTCGC	-0.0171
CGGAACGA	0.399

Sequence	PBM E-score
TACTCGCA	-0.0584
AGCTCATA	-0.0221
CGATCGGA	0.322
GCGACCAA	-0.183
CCACTGGG	-0.231
AGTCTAAC	-0.163
ACAGCCGC	0.105
CGTCGGCA	0.38
GTGCGTCA	-0.101
CGACTCGC	-0.0581
AACTCCGG	0.352
AGATCGGC	0.189
CGGATGTC	0.426
TATGCCCA	-0.104
AGGAAGTC	-0.19
AACCCGAG	0.406
ACCCCGGA	0.232
AGACGGAC	-0.0259
CTATCCCA	-0.135
GCGAGCGC	-0.103
CAGCTAGC	-0.0222
ACCTCGGA	0.463
CTCGAGGA	-0.188

Sequence	PBM E-score
ACCAATCT	0.0037
ACTAAGCG	-0.0604
ATTCTCGC	-0.286
GGCAAGTA	0.0793
CAATAGGC	-0.0832
TCGGCCGA	0.419
CCTTCCGA	0.451
CTTCCTCA	-0.208
ATCCGACG	0.452
CCTTCAAG	-0.097
ACGAGCAC	-0.133
CACGAAAA	-0.0798
CTTAGAAC	-0.0637
AGACTATG	-0.17
CACACATG	-0.15
CGCATCCC	-0.0101
CCTTTCAA	-0.112
CGACCCGA	0.4
CCGGGGTA	0.155
GCTGGGAC	-0.117
TCGGAACA	0.479
CCCGGATA	0.429
AAAGTGAC	-0.123

Sequence	PBM E-score
CAATTCTA	-0.196
GATCGGAC	0.392
ATTGGGGA	-0.245
CGCGCCAG	0.104
GCACCCGC	0.285
AAGGTACA	-0.341
CCACGGAA	0.354
ACGGCCAG	-0.124
AAAGCCGA	0.322
ACCGGATC	0.353
ACGAAGAG	-0.117
ACGGAACG	0.327
ATCTATTA	0.0372
ATGCCAAG	-0.177
GGGAACAA	0.225
ACGAAGTC	-0.264
CGTCCTGA	-0.249
AATCGGAG	0.277
GCGTCGGA	0.449
CGCTATAC	0.0197
AATTCTTA	-0.0318
AGCCGAAT	0.426
GATGCCGC	0.0124

Sequence	PBM E-score
CGGATCGA	0.404
CCCCGAAG	0.354
ACCTCGCC	-0.0213
CTGCCGAC	0.331
CGCGGAAG	0.357
ACGGAAGC	0.337
ATCGGGAC	0.284
TTAGACAA	-0.0136
CGCACCGC	-0.00306
AGGATACC	0.0351
GGGCCGCA	0.134
ATCTATCA	-0.0983
ACCCGATA	0.349
CCGAGCGA	0.403
GCCCGAAC	0.262
GCGGAAAA	0.332
CTCGGATC	0.481
GACCGAAA	0.255
TCGAGCAA	-0.141
GTATAGGA	-0.287
GGTCCCGA	0.39
CTGACGCA	-0.298
